The term AC50 denotes the concentration at which the activity in the assay is half-maximal.

These results are taken from PubChem BioAssay (EPA / NIEHS).

Conditions in all cases: mRNA level, 48 h; actives raise or lower the signal
Read-out in experiment [1]: Interleukin 6 (IL6), IL6 (gene 3569)
In words: LTEA_HepaRG_IL6: Life Technologies and Expression Analysis (LTEA) Assay for Interleukin 6 (IL6) using HepaRG (AID 2283509). In short, it runs like this: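 Differentiated human HepaRG cells, plated 48 h then switched to serum-free induction medium, were exposed in duplicate for 48 h to eight half-log concentrations up to 100 uM in 0.5% DMSO. IL6 mRNA measured by qRT-PCR, normalized to ACTB/GAPDH/POLR2A.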

Read-out in experiment [2]: Interleukin 6 Receptor (IL6R), IL6R (gene 3570)
The experiment is described as follows: LTEA_HepaRG_IL6R: Life Technologies and Expression Analysis (LTEA) Assay for Interleukin 6 Receptor (IL6R) using HepaRG (AID 2283510).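 As to AC50: TaqMan qRT-PCR signal normalized to ACTB GAPDH and POLR2A housekeeping genes.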 In short, it runs like this: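 Readout is IL6R transcript level by TaqMan qRT-PCR, normalized to three housekeeping genes and fitted bidirectionally against 0.5% DMSO controls. Human HepaRG cells received chemicals for 48 h in serum-free induction medium, highest concentration 100 uM.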

Read-out in experiment [3]: Potassium channel subfamily K member 1 (KCNK1), KCNK1 (gene 3775)
In words: LTEA_HepaRG_KCNK1: Life Technologies and Expression Analysis (LTEA) Assay for Potassium channel subfamily K member 1 (KCNK1) using HepaRG (AID 2283511). In short, it runs like this:
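Differentiated human HepaRG cells in serum-free induction medium were exposed in duplicate for 48 h to 8 half-log concentrations up to 100 uM in 0.5% DMSO. KCNK1 mRNA was measured by TaqMan qRT-PCR, normalized to ACTB, GAPDH and POLR2A, and fitted bidirectionally versus DMSO.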

Read-out in experiment [4]: Keratin 19 (KRT19), KRT19 (gene 3880)
In words: LTEA_HepaRG_KRT19: Life Technologies and Expression Analysis (LTEA) Assay for Keratin 19 (KRT19) using HepaRG (AID 2283512). The procedure, abridged:
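Gene-expression endpoint in the human liver line HepaRG after 48 h exposure to up to 100 uM test chemical with 0.5% DMSO vehicle; KRT19 mRNA by qRT-PCR, analyzed bidirectionally versus DMSO.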

Read-out in experiment [5]: JUN Transcription Factor, JUN (gene 3725)
The experiment is described as follows: LTEA_HepaRG_JUN: Life Technologies and Expression Analysis (LTEA) Assay for JUN Transcription Factor using HepaRG (AID 2283513). The procedure, abridged: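 Cells plated 48 h, medium switched to serum-free induction medium, then dosed 48 h (100 uM top, half-log dilutions, 0.5% DMSO). RNA isolated; JUN measured by qRT-PCR against three housekeeping genes; gain or loss fitted relative to DMSO.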

Read-out in experiment [6]: Lipase C (LIPC), LIPC (gene 3990)
In words: LTEA_HepaRG_LIPC: Life Technologies and Expression Analysis (LTEA) Assay for Lipase C (LIPC) using HepaRG (AID 2283514). The procedure, abridged: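 Differentiated human HepaRG cells in serum-free induction medium were exposed in duplicate for 48 h to eight concentrations (top 100 uM, half-log steps, 0.5% DMSO). LIPC mRNA was quantified by TaqMan qRT-PCR, normalized to ACTB, GAPDH and POLR2A, with bidirectional fitting versus DMSO.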

Read-out in experiment [7]: Lipoprotein lipase (LPL), LPL (gene 4023)
The experiment is described as follows: LTEA_HepaRG_LPL: Life Technologies and Expression Analysis (LTEA) Assay for Lipoprotein lipase (LPL) using HepaRG (AID 2283515). The procedure, abridged:
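Differentiated human HepaRG cells in serum-free induction medium were exposed in duplicate for 48 h to eight half-log concentrations (top 100 uM) in 0.5% DMSO. LPL mRNA was quantified by TaqMan qRT-PCR, normalized to ACTB, GAPDH and POLR2A.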

Read-out in experiment [8]: MicroRNA 122 (MIR122), gene 406906
In words: LTEA_HepaRG_MIR122: Life Technologies and Expression Analysis (LTEA) Assay for MicroRNA 122 (MIR122) using HepaRG (AID 2283516). Also: the transcript read is the microRNA miR-122. The procedure, abridged: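 HepaRG plated 48 h, switched to serum-free induction medium, then treated in duplicate for 48 h (100 uM top, half-log steps, 0.5% DMSO vehicle). RNA isolated, qRT-PCR performed, concentration-response fitted both directions relative to DMSO.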

Read-out in experiment [9]: matrix metalloproteinase-10 (MMP10), MMP10 (gene 4319)
The experiment is described as follows: LTEA_HepaRG_MMP10: Life Technologies and Expression Analysis (LTEA) Assay for matrix metalloproteinase-10 (MMP10) using HepaRG (AID 2283517). The procedure, abridged:
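HepaRG, collagen I, ~100,000 cells/well; serum-free induction medium; 48 h exposure, duplicate, 8-pt half-log to 100 uM, 0.5% DMSO. Readout: TaqMan qRT-PCR, normalized to ACTB/GAPDH/POLR2A; bidirectional fit vs DMSO.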

Read-out in a further experiment: MYC, MYC (gene 4609)
The experiment is described as follows: LTEA_HepaRG_MYC: Life Technologies and Expression Analysis (LTEA) Assay for MYC using HepaRG (AID 2283518). In short, it runs like this: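 Cells are thawed, plated and cultured 48 h, then treated for 48 h with test chemicals (eight half-log concentrations from 100 uM, 0.5% DMSO vehicle). RNA is isolated and MYC expression quantified by qRT-PCR against three housekeeping genes.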

Read-out in experiment [10]: matrix metalloproteinase-3 (MMP3), MMP3 (gene 4314)
In words: LTEA_HepaRG_MMP3: Life Technologies and Expression Analysis (LTEA) Assay for matrix metalloproteinase-3 (MMP3) using HepaRG (AID 2283519). The procedure, abridged: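 Differentiated human HepaRG cells, plated 48 h on collagen I, were exposed in duplicate for 48 h in serum-free induction medium to eight half-log concentrations up to 100 uM in 0.5% DMSO. MMP3 mRNA was quantified by TaqMan qRT-PCR, normalised to ACTB, GAPDH and POLR2A.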

Read-out in experiment [11]: Paternally Expressed 10 (PEG10), PEG10 (gene 23089)
The experiment is described as follows: LTEA_HepaRG_PEG10: Life Technologies and Expression Analysis (LTEA) Assay for Paternally Expressed 10 (PEG10) using HepaRG (AID 2283520). The procedure, abridged: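 HepaRG, 48 h post-plating → serum-free induction medium → 48 h chemical exposure (duplicate, 8-pt, max 100 uM, half-log, 0.5% DMSO) → lysis in RLT → TaqMan qRT-PCR for PEG10, ACTB/GAPDH/POLR2A normalisation.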

Read-out in experiment [12]: Nuclear factor NF-kappa-B p105 subunit (Homo sapiens) (UniProt P19838)
The experiment is described as follows: LTEA_HepaRG_NFKB1: Life Technologies and Expression Analysis (LTEA) Assay for Nuclear Factor Kappa B Subunit 1 (NFKB1) using HepaRG (AID 2283521). In short, it runs like this: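 Human HepaRG cells receive eight half-log concentrations, highest 100 uM, for 48 h. NFKB1 expression is then quantified by qRT-PCR and analysed for up- or down-regulation relative to 0.5% DMSO vehicle.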

Read-out in experiment [13]: Protein phosphatase 2A (PPP2R4), PTPA (gene 5524)
In words: LTEA_HepaRG_PPP2R4: Life Technologies and Expression Analysis (LTEA) Assay for Protein phosphatase 2A (PPP2R4) using HepaRG (AID 2283522). The procedure, abridged:
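Readout is PPP2R4 transcript level by microfluidic qRT-PCR after 48 h chemical treatment of human HepaRG liver cells. Concentrations spanned 100 uM downward in half-log steps; gain or loss of signal was fitted relative to DMSO.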

Read-out in experiment [14]: Phosphatase and tensin (PTEN), PTEN (gene 5728)
In words: LTEA_HepaRG_PTEN: Life Technologies and Expression Analysis (LTEA) Assay for Phosphatase and tensin (PTEN) using HepaRG (AID 2283523). In short, it runs like this: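 Differentiated human HepaRG cells, plated 48 h then switched to serum-free induction medium, were exposed in duplicate for 48 h to eight half-log concentrations up to 100 uM in 0.5% DMSO. PTEN mRNA measured by TaqMan qRT-PCR, normalized to ACTB/GAPDH/POLR2A, bidirectional fit versus DMSO.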

Read-out in experiment [15]: Pyruvate Dehydrogenase Kinase 4 (PDK4), PDK4 (gene 5166)
In words: LTEA_HepaRG_PDK4: Life Technologies and Expression Analysis (LTEA) Assay for Pyruvate Dehydrogenase Kinase 4 (PDK4) using HepaRG (AID 2283525). The procedure, abridged:
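Differentiated human HepaRG cells, pre-cultured 48 h, were exposed in duplicate for 48 h in serum-free induction medium to eight half-log concentrations up to 100 uM in 0.5% DMSO. PDK4 mRNA was quantified by qRT-PCR, normalized to ACTB, GAPDH and POLR2A, bidirectional fitting versus DMSO.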

Read-out in experiment [16]: NAD(P)H dehydrogenase [quinone] 1 (NQO1), NQO1 (gene 1728)
In words: LTEA_HepaRG_NQO1: Life Technologies and Expression Analysis (LTEA) Assay for NAD(P)H dehydrogenase [quinone] 1 (NQO1) using HepaRG (AID 2283526). In short, it runs like this:
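HepaRG, 48 h post-plating → serum-free induction medium → test chemical 48 h (duplicate, 100 uM top, half-log x8, 0.5% DMSO) → RNA isolation → qRT-PCR, ACTB/GAPDH/POLR2A normalization; bidirectional curve fit vs DMSO baseline.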

Read-out in experiment [17]: Nuclear factor erythroid 2-related factor 2 (Homo sapiens) (UniProt Q16236)
In words: LTEA_HepaRG_NFE2L2: Life Technologies and Expression Analysis (LTEA) Assay for Nuclear factor erythroid 2-related factor 2 (NFE2L2) Transcription Factor using HepaRG (AID 2283527).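 As to outcome: TaqMan qRT-PCR transcript level normalised to ACTB GAPDH and POLR2A housekeeping genes.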 The procedure, abridged: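 Differentiated human HepaRG cells in serum-free induction medium were exposed for 48 h to eight concentrations (top 100 uM, half-log dilutions, 0.5% DMSO), in duplicate. NFE2L2 mRNA was quantified by TaqMan qRT-PCR, normalized to ACTB, GAPDH and POLR2A, with bidirectional fitting versus DMSO.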

Read-out in experiment [18]: succinate dehydrogenase complex iron sulfur subunit B (SDHB), SDHB (gene 6390)
In words: LTEA_HepaRG_SDHB: Life Technologies and Expression Analysis (LTEA) Assay for succinate dehydrogenase complex iron sulfur subunit B (SDHB) using HepaRG (AID 2283528). The procedure, abridged:
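A human HepaRG culture in serum-free induction medium received test chemicals for 48 h over an eight-point range capped at 100 uM. SDHB expression change was quantified by qRT-PCR.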

The source made the active and inactive calls. The calls were made as follows: active = hit-call score of the fitted dose curve at least 0.9, where 1 is the maximum; inactive = score below 0.9.

Nuclear factor erythroid 2-related factor 2 (Homo sapiens), sequence (Q16236 whole entry, looked up): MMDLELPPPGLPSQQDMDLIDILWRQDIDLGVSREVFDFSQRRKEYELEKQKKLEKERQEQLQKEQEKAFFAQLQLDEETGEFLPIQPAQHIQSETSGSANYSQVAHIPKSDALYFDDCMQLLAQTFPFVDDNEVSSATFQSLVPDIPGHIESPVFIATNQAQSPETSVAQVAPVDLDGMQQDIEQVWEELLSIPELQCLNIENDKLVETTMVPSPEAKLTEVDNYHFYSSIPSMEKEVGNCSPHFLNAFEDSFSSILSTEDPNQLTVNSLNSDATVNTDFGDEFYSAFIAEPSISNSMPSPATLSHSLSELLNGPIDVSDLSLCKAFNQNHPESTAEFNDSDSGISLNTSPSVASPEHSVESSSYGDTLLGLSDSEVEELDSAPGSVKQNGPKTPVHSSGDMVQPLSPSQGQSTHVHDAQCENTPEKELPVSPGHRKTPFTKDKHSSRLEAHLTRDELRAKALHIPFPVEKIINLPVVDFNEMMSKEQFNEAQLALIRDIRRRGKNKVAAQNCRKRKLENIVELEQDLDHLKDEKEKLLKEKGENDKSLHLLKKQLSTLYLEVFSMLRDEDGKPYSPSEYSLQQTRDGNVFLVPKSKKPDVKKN
Nuclear factor NF-kappa-B p105 subunit (Homo sapiens), sequence (P19838 whole entry, looked up): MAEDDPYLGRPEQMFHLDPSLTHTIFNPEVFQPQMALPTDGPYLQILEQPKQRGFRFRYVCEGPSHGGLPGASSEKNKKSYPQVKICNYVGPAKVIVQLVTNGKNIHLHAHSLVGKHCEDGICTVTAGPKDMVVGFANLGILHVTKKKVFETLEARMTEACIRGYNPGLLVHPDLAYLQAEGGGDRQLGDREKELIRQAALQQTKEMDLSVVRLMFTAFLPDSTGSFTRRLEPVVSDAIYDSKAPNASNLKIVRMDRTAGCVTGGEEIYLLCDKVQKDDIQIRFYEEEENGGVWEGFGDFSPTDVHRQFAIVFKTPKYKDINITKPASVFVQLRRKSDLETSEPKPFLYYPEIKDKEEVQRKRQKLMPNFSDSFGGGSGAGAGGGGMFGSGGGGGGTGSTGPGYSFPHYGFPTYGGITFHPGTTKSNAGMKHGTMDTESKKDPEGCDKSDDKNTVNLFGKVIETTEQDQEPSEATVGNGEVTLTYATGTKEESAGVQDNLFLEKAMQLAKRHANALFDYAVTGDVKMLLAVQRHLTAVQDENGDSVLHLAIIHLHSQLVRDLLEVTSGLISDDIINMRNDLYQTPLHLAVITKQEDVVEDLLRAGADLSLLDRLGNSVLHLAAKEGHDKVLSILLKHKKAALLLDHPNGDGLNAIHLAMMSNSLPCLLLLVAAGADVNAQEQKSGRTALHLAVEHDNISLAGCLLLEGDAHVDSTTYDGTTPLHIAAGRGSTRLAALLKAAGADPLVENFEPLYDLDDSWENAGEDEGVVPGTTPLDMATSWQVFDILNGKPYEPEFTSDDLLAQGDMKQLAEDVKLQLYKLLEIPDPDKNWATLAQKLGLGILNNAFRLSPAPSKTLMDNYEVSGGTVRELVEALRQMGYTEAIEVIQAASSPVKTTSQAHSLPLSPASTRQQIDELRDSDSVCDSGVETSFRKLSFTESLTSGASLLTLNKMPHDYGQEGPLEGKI

Regarding `CC(=O)NC1(c2cccc(F)c2)CCN(CC[C@@]2(c3ccc(Cl)c(Cl)c3)CN(c3ccccc3)C(=O)CO2)CC1`, the AC50 in experiment [1] was 76.2 µM (active); in [2], 77.5 µM (active); in experiment [5], 62.1 µM (active); in experiment [7], 23.1 µM (active); in [9], 71 µM (active); in experiment [12], 61.6 µM (active). Also, the half-maximal activity concentration (AC50) is 65.3 µM (active) in experiment [14] and 76.3 µM (active) in experiment [17]. Also, the outcome in experiment [3] is “inactive”; in experiment [4], “inactive”; in experiment [6], “inactive”; in experiment [8] it was “inactive”; with MYC, MYC (gene 4609), “inactive”; in experiment [10], “inactive”. Moreover, the call in experiment [11], in experiment [13], in experiment [15], in [16] and in experiment [18] was inactive.
As to `NC(=O)N1C(=O)C(C(=O)c2cc(Cl)cs2)c2cc(F)c(Cl)cc21` (centres undefined), the AC50 in experiment [1] is 31.7 µM (active); in experiment [2], 30.9 µM (active); in experiment [3] it was 29.1 µM (active); in experiment [4] it was 13.2 µM (active); in experiment [5] it was 30.3 µM (active); in experiment [6], 21.2 µM (active). Further, the AC50 was 90.6 µM (active) in experiment [7]; 26.4 µM (active) in experiment [8]; 34.9 µM (active) in [9]; 27 µM (active) with MYC, MYC (gene 4609); 50 µM (active) in experiment [10]; 20.8 µM (active) in experiment [11]. Also, the concentration at half-maximal activity (AC50) in experiment [13] was 13.9 µM (active); in [14] it was 50 µM (active); in [15] it was 27.8 µM (active); in experiment [16], 13.3 µM (active); in [17], 31.8 µM (active); in experiment [18] it was 26.2 µM (active).
In the case of `CCCOC(=O)c1ccc(O)cc1`, the molecule was classed as inactive in experiment [1], in experiment [2], in [3], in [4], in experiment [5] and in experiment [6]. Besides, the outcome was “inactive” in experiment [7]; “inactive” in [8]; “inactive” in experiment [9]; “inactive” with MYC, MYC (gene 4609); “inactive” in experiment [10]; “inactive” in experiment [13]. In addition, the call in experiment [14], in [15], in experiment [16], in experiment [17] and in [18] was inactive.
